High-throughput results from PubChem BioAssay.
3T3 cytotox – Cytotoxic Profiling in NIH 3T3 Cell Line of Diverse Libraries Using Quantitative High-Throughput Screening; NIH 3T3 viability, CellTiter-Glo ATP luminescence, 48-72 h; Potency, µM (titrated, usually from 96.7 µM), inactives show top-dose activity change, negative = cytotoxicity, usual class: inhibitors; hit rate 4.3% among 94,000; further: nearly all actives have a fitted effect of over 55% in size
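Cells were seeded at 400 per well, treated with pin-transferred compound, and kept 48 or 72 hr at 37 °C before CellTiter-Glo addition and luminescence imaging of cellular ATP.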
GPT2 inh – Primary qHTS assay for inhibitors of Glutamate pyruvate transaminase 2 (GPT2). Alanine aminotransferase 2 (Homo sapiens), Q8TD30. Recombinant GPT2, coupled pyruvate oxidase/HRP Amplex Red fluorescence. Potency, µM (highest dose often 57.7 µM), for the others: at the highest dose activity change, negative = inhibition, most hits filed as inhibitors. hit rate 0.25% among 100,000. AID 1671188, 2021; further: nearly all actives have a fitted effect of over 60% in size
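Fluorescence of coupled pyruvate oxidase/HRP/Amplex Red system (50uM Amplex, 30 min, dark) reports pyruvate formed by GPT2. Enzyme reaction: 10ng/uL GPT2, 2mM L-alanine, 250uM a-KG, 30 min room temperature, pH 7.5; 50uM AOA control.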
FLuc inh – Firefly luciferase inhibition profiling of diverse chemical library using quantitative high-throughput screening; hit rate 2.5% among 76,000; Potency, µM (top dose mostly 115 µM), most hits filed as inhibitors; purified P. pyralis luciferase, luminescence, biochemical; Luciferin 4-monooxygenase (Photinus pyralis), P08659; further: nearly all actives have a fitted effect of over 65% in size
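Purified 10nM P. pyralis luciferase with 10uM D-luciferin and 10uM ATP in 50mM Tris acetate pH 7.5, 10mM Mg acetate, 0.01% Tween-20, 0.05% BSA. qHTS titration; luminescence read by CCD imager.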
hNpr1 antagonist – Natriuretic polypeptide receptor (hNpr1) antagonism - Primary qHTS. Atrial natriuretic peptide receptor 1 (Homo sapiens), P16066. HEK293 hNpr1 GloSensor cGMP, ANP-stimulated luminescence. Potency, µM (series often up to 46.3 µM), for the others: top-dose activity change, negative = inhibition, hits mostly inhibitors. hit rate 1.6% among 76,000. AID 1347048, 2019; calls by dose curve; further: nearly all actives have a fitted effect of over 60% in size
Target sequence (P16066 whole entry, looked up): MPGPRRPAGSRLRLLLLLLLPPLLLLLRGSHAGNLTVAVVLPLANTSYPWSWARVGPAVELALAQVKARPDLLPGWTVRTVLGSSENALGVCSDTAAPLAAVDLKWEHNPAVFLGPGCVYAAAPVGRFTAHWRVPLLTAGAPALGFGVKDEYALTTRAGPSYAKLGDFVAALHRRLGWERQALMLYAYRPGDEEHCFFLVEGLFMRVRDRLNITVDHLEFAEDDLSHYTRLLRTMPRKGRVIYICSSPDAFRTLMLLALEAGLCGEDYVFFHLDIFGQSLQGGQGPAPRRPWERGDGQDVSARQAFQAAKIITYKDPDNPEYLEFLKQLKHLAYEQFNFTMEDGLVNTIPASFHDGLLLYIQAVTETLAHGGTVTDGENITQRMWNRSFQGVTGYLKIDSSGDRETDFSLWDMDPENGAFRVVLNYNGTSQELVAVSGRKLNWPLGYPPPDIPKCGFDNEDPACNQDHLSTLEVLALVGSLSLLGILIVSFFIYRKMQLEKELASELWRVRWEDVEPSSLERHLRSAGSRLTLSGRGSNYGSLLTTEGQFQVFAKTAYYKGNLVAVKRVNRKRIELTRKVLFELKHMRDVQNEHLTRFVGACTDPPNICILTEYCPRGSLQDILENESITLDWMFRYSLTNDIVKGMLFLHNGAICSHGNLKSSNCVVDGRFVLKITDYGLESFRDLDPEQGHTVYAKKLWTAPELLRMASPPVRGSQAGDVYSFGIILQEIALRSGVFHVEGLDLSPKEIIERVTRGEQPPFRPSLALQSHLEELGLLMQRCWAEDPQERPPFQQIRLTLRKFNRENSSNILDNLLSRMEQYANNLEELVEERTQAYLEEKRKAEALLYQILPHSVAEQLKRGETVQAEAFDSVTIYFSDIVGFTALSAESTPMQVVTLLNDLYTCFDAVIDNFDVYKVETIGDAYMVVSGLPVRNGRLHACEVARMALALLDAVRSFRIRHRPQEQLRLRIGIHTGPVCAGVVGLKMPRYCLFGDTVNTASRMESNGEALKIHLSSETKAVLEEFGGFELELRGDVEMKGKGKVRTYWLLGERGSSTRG
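HEK293 cells stably expressing human Npr1 and cGMP GloSensor pGS-40F, loaded 2 h with 2% GloSensor reagent, given compound 30 min at room temperature. Luminescence read before and 20 min after 0.1 nM hNppA.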
HEK293 tox – Cytotoxic Profiling in HEK 293 Cell Line of Diverse Libraries Using Quantitative High-Throughput Screening. HEK 293 viability, ATP luminescence (CellTiter-Glo), 48-72 h. Potency, µM (top dose mostly 115 µM), without a hit: top-dose activity change, negative = cytotoxicity, usual class: inhibitors. hit rate 6.6% among 94,000. AID 1345083, 2018; further: nearly all actives have a fitted effect of over 60% in size
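Cells seeded first (HEK 293, 250 cells/well), then compound added by pintool. Incubation ran 48 or 72 hr at 37 degree Celsius. CellTiter-Glo was added and luminescence imaged after 10 min at room temperature.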
Active calls of the source: *; i = inactive; ? = inconclusive; . = no result shown; [ ] = another dose, or the depositor's remark. Compounds with a hit are over-represented: about 10% of the library has one in this group of screens. Unless noted, the call rests on the fitted dose curve; in most records, active means well fitted curve in the direction sought with a large enough effect; inconclusive means small, poorly fitted or top-dose-only effect, or another doubt; inactive means no such curve, though single readings can be large; an effect the other way counts as inactive or inconclusive. On the % scale 0 is the no-effect control and ±100 the full control effect; potency means the concentration at half of the fitted maximal effect.

SMILES	3T3 cytotox	GPT2 inh	FLuc inh	hNpr1 antagonist	HEK293 tox
CCn1cc(C(=O)N2CCn3nc(C(=O)Nc4ccccc4)cc3C2)c(C)n1	-20.7%	-3.4%	i	-1.0%	?
Cc1noc([C@@H]2CN(Cc3ccccc3C#N)C[C@H]2C(N)=O)n1	-12.5%	-10.6%	i	-1.4%	-11.7%
COc1ccc(N2Cc3c(ncnc3N3CCC(Cc4ccccc4)CC3)N(C)CC2=O)cc1	?	?	i	-5.8%	?
Cc1cccc(-c2cccc(CN3CCC(NC(=O)C4CCCC4)CC3)c2)c1	-9.2%	i	.	.	i
CC[C@H]1CN(C(=O)Nc2cccc(C(F)(F)F)c2)CC[C@H]1CC(=O)Nc1ccccc1	?	?	i	-7.6%[70.6 µM]	50.1µM*
Cc1ccccc1CNC[C@H]1Cn2cc(-c3ccccc3)nc2CO1	?	-2.6%[88.5 µM]	i	4.4%[70.6 µM]	100µM*
C[C@]1(NC(=O)Cc2ccccc2)OC[C@@H]2CC[C@H](C(=O)Nc3ccc(OC(F)(F)F)cc3)N2C1=O	?	1.7%	i	1.3%	-24.2%
Cc1cc(Cn2cc3c4c(cccc42)[C@H](CC(C)C)N[C@H](C(=O)NC(C)C)C3)no1	50.1µM*	0.1%[88.5 µM]	i	-5.3%[70.6 µM]	44.7µM*
COc1ccc(CC(=O)NC2CCCc3c2[nH]c2ccccc32)cc1OC (stereo not given)	?	i	i	?	35.5µM*
c1cc2c(cc1-c1cnc3n1C[C@H](CNC1CCOCC1)OC3)OCO2	i	3.2%[88.5 µM]	i	1.9%[70.6 µM]	4.6%[172 µM]
COc1ccc(CN2CCn3c(nn(-c4ccc(C(F)(F)F)cc4)c3=O)C2)cc1	-21.8%	2.6%	.	.	-18.9%
Cc1cccc(CN2CCC3(CC2)COCCN3C(=O)OCc2ccccc2)c1	39.8µM*	-14.6%[88.5 µM]	i	-7.7%[70.6 µM]	39.8µM*
c1cnc2nc(C3CCN(CC4CCCCC4)C3)[nH]c2c1 (stereo not given)	-21.7%[138 µM]	i	20µM*	6.4%[70.6 µM]	?
CC(C)(C)C(=O)N1CCC(N2CCCC(C(=O)NCc3ccccc3)C2)CC1 (stereo not given)	i	-16.4%	i	3.1%	4.8%
COc1ccc(-c2cc(C[C@H]3CNCC[C@H]3CC(=O)NCc3ccc(F)cc3)no2)cc1	?	i	i	-13.8%	?
CN1CCN(C(CN)C2CCCCC2)CC1 (stereo not given)	44.7µM*	-5.6%[88.5 µM]	.	.	?
Cc1ccc(C)c(OCC(=O)c2ccc3c(c2)N(C(C)C(=O)NCC2CCCO2)C(=O)CO3)c1 (stereo not given)	-22.0%	-5.2%	i	6.1%	44.7µM*
COc1ccccc1-c1cc(C(=O)NCc2c(C)cc(C)[nH]c2=O)c2c(c1)N(C)CCO2	?	-6.6%[88.5 µM]	i	-10.7%[70.6 µM]	89.1µM*
Cc1cccc(-c2nc3ccc(C(=O)NCCc4ccccc4)cc3o2)n1	?	-12.2%[88.5 µM]	.	.	100µM*
CC(=O)Nc1ccccc1-c1c(C)nn2c1N(CCC(C)C)CCC2	?	-24.6%[88.5 µM]	i	-26.7%[70.6 µM]	?
CCc1nc2c(c(-c3ccc(Cl)cc3)n1)CN(Cc1ccc(OC(F)(F)F)cc1)CC2	25.1µM*	i	i	-3.7%	?
COc1ccc2[nH]c(C[C@@H]3C[C@@H](C(C)C)[C@H](CNCc4ccccc4O)C=C3C)nc2n1	35.5µM*	-2.8%[88.5 µM]	i	?	44.7µM*
COCCCNC(=O)[C@@H]1Cc2cn(Cc3cc(C)on3)c3cccc(c23)[C@H](CC(C)C)N1	?	-1.2%	i	7.6%	35.5µM*
CCCC1(CO)CCCN(Cc2cnn(-c3cccc(F)c3)c2)C1 (stereo not given)	-4.5%	?	i	1.6%	?
COCC(=O)NC[C@@H]1C=C(C)[C@H](Cc2nc3ccc(C)cc3[nH]2)C[C@H]1C(C)C	50.1µM*	?	i	-21.9%[70.6 µM]	?
SMILES	3T3 cytotox	GPT2 inh	FLuc inh	hNpr1 antagonist	HEK293 tox
CC(=O)Nc1ccc(-c2ccc(=O)n3c2[C@@H]2C[C@@H](CN(C(=O)c4ccc(F)cc4)C2)C3)cc1	3.2%	-0.8%	i	-0.7%	-0.4%
CCNC(=O)C1CCc2ncc(-c3ccsc3)n2C1 (stereo not given)	-3.7%	3.8%	i	0.4%	2.5%
O=C(N[C@H]1CCOC[C@H]1C1CCOCC1)c1cccc(-n2cnnc2)n1	5.0%	-3.8%	i	6.5%	i
CCN(CC)Cc1nc(C2(O)CCN(Cc3ccc(C(F)(F)F)cc3)CC2)cs1	?	-29.0%[88.5 µM]	i	?	?
Cc1noc2c(N3CCNC(=O)C3)cc(-c3cccc(C(F)(F)F)c3)nc12	?	3.7%[88.5 µM]	i	-25.3%[70.6 µM]	?
CN1CCC(OC2CCN(C(=O)CCCc3ccccc3)CC2)CC1	-23.0%	0.6%	28.2µM*	-5.6%	-8.5%
CN(Cc1cc(-c2cccnc2)no1)C(=O)C1COc2ccccc2C1 (stereo not given)	?	3.3%[11.5 µM]	i	?	?
COc1ccc(C(=O)N[C@@H]2CCC[C@@H]2C(=O)NCc2cccc(C)c2)cc1	-2.6%	1.8%	i	2.2%	i
O=C(Cn1nc2c(cc1=O)CCCCC2)N1CC=C(c2c[nH]c3ccccc23)CC1	-26.6%	i	i	?	?
Cc1noc(-c2cccc(OC3CN(C(=O)C4CCOC4)C3)c2)n1 (stereo not given)	-14.4%	i	i	0.6%	12.2%
CC(C)(C)CC(=O)Nc1cnc(-c2cccc(Cl)c2)nc1	31.6µM*	i	0.251µM*	3.98µM*	35.5µM*
c1csc(CNC[C@H]2Cn3cc(-c4ccc5c(c4)OCCCO5)nc3CO2)n1	-7.7%[174 µM]	-15.9%[88.5 µM]	?	-4.1%[70.6 µM]	-10.9%[172 µM]
COc1ccc(-c2cc(N3CCCC(NC(=O)c4cc5ccccc5[nH]4)C3)n[nH]2)cc1 (stereo not given)	?	?	8.91µM*	-18.4%	?
O=C(COc1ccc(Cl)cc1)N1CCC(c2n[nH]c(=O)n2Cc2ccc(F)cc2)CC1	3.16µM*	i	i	-3.6%	?
O=C(c1ccc2c(c1)OCO2)N1CCN(c2cc(-c3ccc(F)cc3)[nH]n2)CC1	14.1µM*	0.1%	i	?	?
CC(C)c1csc(CN2CC[C@@H](c3ccc4c(c3)OCO4)[C@H](O)C2)n1	?	i[11.5 µM]	i	?	22.4µM*
C=CCOC(=O)C1=C(C)N=C2SC=C(CC(=O)N3CCCC3)N2C1c1ccc(OC)cc1OC (stereo not given)	-18.2%	-1.4%	i	-17.0%	?
